From PubChem BioAssay
GALR2 ag = agonists of human galanin receptor 2 (GALR2); 140,000 tested, 0.48% active; GALR2-expressing cells, agonist activation read-out; O43603; activation, % (test concentration not listed); AID 803; in the data active = activation above about 5%, passing the limit was not always enough
Target sequence (O43603 whole entry, looked up): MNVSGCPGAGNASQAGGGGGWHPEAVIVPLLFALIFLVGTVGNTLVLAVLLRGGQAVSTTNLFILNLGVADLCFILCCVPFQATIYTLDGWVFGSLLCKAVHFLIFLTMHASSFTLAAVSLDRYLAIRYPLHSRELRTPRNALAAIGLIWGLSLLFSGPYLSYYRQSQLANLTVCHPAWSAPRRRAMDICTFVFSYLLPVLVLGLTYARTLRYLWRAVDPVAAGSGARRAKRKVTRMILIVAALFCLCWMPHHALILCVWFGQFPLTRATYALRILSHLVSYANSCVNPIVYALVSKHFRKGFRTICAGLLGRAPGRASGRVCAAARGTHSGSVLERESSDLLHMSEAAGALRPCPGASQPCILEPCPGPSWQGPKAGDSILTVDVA
S1P2 blocker = antagonists of human S1P2 receptor; O95136; cell-based S1P2 antagonist assay, inhibition at 5 uM; inhibition, % at 5 µM; 97,000 tested, 0.21% active; AID 736; in the data active = inhibition above about 45%;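 note: CRE beta-lactamase reporter cells expressing human S1P2 stimulated with S1P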
FAK blocker = inhibitors of human focal adhesion kinase | Q05397 | biochemical FAK kinase activity assay | inhibition, %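 (tested at 7 µM)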 | 97,000 tested, 0.84% active | AID 727
GALR2 antag = antagonists of human galanin receptor 2 (GALR2); GALR2-expressing cells, antagonist mode; inhibition, % at 4 µM; 140,000 tested, 0.39% active; AID 828; in the data active = inhibition above about 27%;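 note: cells stimulated with galanin 1-16 at roughly its EC80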
S1P2 agonist = S1P2 (human) receptor agonism. S1P2-expressing cell line, agonist reporter read-out. O95136. AID 729. 97,000 tested, 0.46% active. activation, % at 4.5 µM; in the data active = activation above about 16%
SDO1 yeast rescue = restores growth of sdo1-depleted yeast; S. cerevisiae sdo1-depleted JHY4D growth rescue, OD600 30 h; hits give high values; pdr5 snq2 efflux-pump mutant strain; AID 817; 140,000 tested, 0.21% active; z-score at 10 µM;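 active = z-score above 3 at both the 24 hr and the 30 hr optical density reads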
FAK inh conf = confirmation of human focal adhesion kinase (FAK) inhibitors | inhibition, % at 7 µM | shares compounds with FAK blocker | AID 794 | 750 tested, 28% active | FAK kinase biochemical inhibition assay
A number is an active result; i = inactive; nt = not tested or not shown. In the library only some 1.9% were active in any assay of this set; here they are far more common. Cut-off read from the data, not from the text of the source, unless noted: active = inhibition above about 19%; inactive = the rest.

SMILES	GALR2 ag	S1P2 blocker	FAK blocker	GALR2 antag	S1P2 agonist	SDO1 yeast rescue	FAK inh conf
CN1CCN(NC(=O)c2ccc(Br)c(S(=O)(=O)N3CCOCC3)c2)CC1	i	nt	nt	i	nt	i	nt
CC1(C)O[C@H]2OC([C@H](O)CON3C(=O)c4ccccc4C3=O)[C@H](O)[C@H]2O1 (stereo not given in full)	i	nt	nt	i	nt	i	nt
OC(COc1ccc(C2C=CCC2)cc1)CN1CCCCC1 (stereo not given)	i	i	22	i	i	i	i
CC(=O)N1CCN(c2ccc(Nc3ncnc4c3oc3ccccc34)cc2)CC1	i	i	23.8	i	i	i	i
O=C(N/N=C/c1ccc(OCCCF)cc1)c1cc(OCC(F)(F)F)ccc1OCC(F)(F)F	i	i	i	i	i	i	nt
COc1ccc(OC)c(NC(=O)c2cccnc2Sc2ccccc2)c1	i	nt	nt	i	nt	i	nt
O/N=C/c1cc(Br)ccc1OCc1cccc(F)c1	i	i	19.8	i	i	i	i
CC(C)(C)c1nc2ccccc2c2nnc(SCC(=O)Nc3nc4ccccc4s3)n12	i	i	23.1	i	i	i	i
O=C1Nc2ccccc2C12OCC(COc1ccc(Cl)cc1)O2 (stereo not given)	i	i	20	i	i	i	i
CCOc1cc(C(c2c(C)[nH][nH]c2=O)c2c(C)[nH][nH]c2=O)ccc1OCc1ccc([N+](=O)[O-])cc1	i	i	i	i	i	i	nt
CCN(CC)c1ccc2cc(-c3nc4ccccc4[nH]3)c(=O)oc2c1	i	i	53	i	i	i	31
COc1ccccc1NC(=O)C(=O)NNC(=O)c1ccco1	i	i	i	i	i	i	nt
O=c1c2ccccc2nc2ccc(NCc3ccco3)nn12	i	i	23	i	i	i	i
O=C1c2ccccc2C(=O)N1c1ccc(Cl)cn1	i	i	i	i	i	i	nt
O=C(Cn1c2ccccc2c(=O)c2ccccc21)N/N=C/c1cc([N+](=O)[O-])ccc1N1CCCCCC1	i	i	69	i	i	i	80
Cc1cc(C(=O)NNC(=S)NC(C)c2ccccc2)c2ccccc2n1 (stereo not given)	i	i	i	i	i	i	nt
O=C(c1ccc2nc(-c3ccco3)c(-c3ccco3)nc2c1)N1CCN(c2ncccn2)CC1	i	i	55	i	i	i	i
O=C(c1ccc(N2C(=O)C3CC=C(Cl)CC3C2=O)cc1)N1CCCCC1 (stereo not given)	i	i	i	i	i	i	nt
CCN(CC)c1ccc2cc(-c3nnc(-c4ccc(Br)cc4)o3)c(=O)oc2c1	i	i	i	i	i	nt	nt
Clc1ccc(OCc2nn3c(-c4ccco4)nnc3s2)c(Cl)c1	i	i	38.8	i	i	i	i
CCCCCCS(=O)Cc1ccccc1 (stereo not given)	i	nt	nt	i	nt	i	nt
COc1ccccc1NC(=O)CSc1c2c(nc3ccccc13)CCC2	i	nt	nt	i	nt	i	nt
Cc1cccc(OCCSCc2nc3ccccc3[nH]2)c1	i	i	i	i	i	i	nt
COC(=O)/C=C/c1ccc(OC(=O)OC)c(OC(=O)OC)c1	i	nt	nt	i	nt	i	nt
Cc1n[nH]c(C)c1CCc1nc2c3ccccc3nc(SCC(=O)Nc3ccccc3F)n2n1	i	i	21	i	i	i	i
SMILES	GALR2 ag	S1P2 blocker	FAK blocker	GALR2 antag	S1P2 agonist	SDO1 yeast rescue	FAK inh conf
O=C(CSc1nnc(-c2ccc(O)cc2)n1Cc1ccco1)N1CCc2ccccc2C1	i	i	i	i	i	i	nt
N#Cc1cc2ccc(N3CCOCC3)cc2cc1C#N	i	i	22.7	i	i	i	i
Cc1ccc(-c2onc3ccc(C4(C)OCCO4)cc23)cc1	i	i	i	i	i	i	nt
COc1cc(OC)cc(C(=O)N[C@H](C(=O)OCC(N)=O)C(C)C)c1	i	nt	nt	i	nt	i	nt
COc1ccc(-c2nc3ccc(N4CCCC4)cc3c(=O)[nH]2)cc1OC	i	i	28	i	i	i	i
COC(=O)c1ccc(C(=O)Nc2cc(Cl)ccc2Cl)cc1NC(=O)c1ccc(N(C)C)cc1	i	nt	nt	i	nt	i	nt
N/C(=N\OC(=O)c1cccc2ccccc12)c1cccc([N+](=O)[O-])c1	i	i	28	i	i	i	i
Cc1ccc2nc(/C(C#N)=C\c3ccc(N4CCCCC4)c([N+](=O)[O-])c3)[nH]c2c1	i	i	24	i	i	i	i
CN1c2ccccc2C(C)(C)C12C=Cc1cc(O)ccc1O2 (stereo not given)	i	i	i	i	i	i	nt
C=CCn1c(SCC(=O)c2ccc(CNC(C)=O)o2)nc2scc(C3CC3)c2c1=O	i	i	27	i	i	i	i
